Only some compounds are listed: those with a hit (about 18% of all), similar ones and a draw of the others.
VP16 counter: counter-screen for ROR gamma inhibitors: Gal4-VP16 reporter | Drosophila S2 Gal4-VP16 UAS-luciferase, luminescence, 20 h | Potency, µM (top dose mostly 53.6 µM), inactives show top-dose activity, negative = inhibition, usual class: inhibitors | 310,000 compounds, 3.5% hits | AID 2546;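 further: Gal4-VP16 expression switched on by copper sulfate through the metallothionein promoter; potency means the concentration at half of the fitted maximal effect; nearly all actives have a fitted effect of over 50% in size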
DT40 TDP1 no CPT: qHTS for Inhibitors of human tyrosyl-DNA phosphodiesterase 1 (TDP1): qHTS in cells in absence of CPT | AID 686978, 2013 | Potency, µM (doses to about 46.2 µM), inactives show at the highest dose activity change, negative = growth inhibition, usual class: inhibitors | 420,000 compounds, 15% hits | DT40 Tdp1-/- hTDP1 cells, no CPT, ATP luminescence, 48 h; further: potency means the concentration at half of the fitted maximal effect; nearly all actives have a fitted effect of over 55% in size
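Cells were dispensed at 400 per well, compounds added by pin tool, plates incubated ≥48 hr at 37 °C, then CellTiter-Glo added for 30 min at room temperature before luminescence reading. Line: DT40 Tdp1-/- complemented with hTDP1; camptothecin omitted.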
TDP1 cell CPT: growth inhibition of DT40 Tdp1-/-;hTDP1 cells with camptothecin (screen for TDP1 inhibitors) | AID 686979 | chicken DT40 Tdp1-/-;hTDP1 cells + 20 nM CPT, ATP luminescence, 48 h | 420,000 compounds, 12% hits | Potency, µM (highest dose often 46.2 µM), without a hit: at the highest dose activity change, negative = growth inhibition, most hits filed as inhibitors; further: potency means the concentration at half of the fitted maximal effect; nearly all actives have a fitted effect of over 55% in size
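Cell growth measured by CellTiter-Glo luminescence after a minimum 48 h, 37 C compound exposure with 20 nM CPT in Tdp1-knockout DT40 cells stably expressing hTDP1, seeded 400/well; qHTS titration format.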
LDHA inh: blocks human lactate dehydrogenase A; P00338; purified LDHA, NADH/diaphorase-resazurin fluorescence; active compounds read low; AID 1347041; 480,000 compounds, 0.15% hits; activity change, % (values are at about 110 or 230 µM); in the data active means activity change below about -30%; inconclusive means mostly about -25% to -30%;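 further: plate controls were DMSO wells for no effect and wells without enzyme for full effect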
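Resorufin fluorescence (ex540/em590), read at 0 and 20 min after diaphorase/resazurin addition, reports the NADH left after a 5 min room-temperature reaction of 2 nM human LDH5 with 0.06 mM NADH and 0.2 mM pyruvate.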
RORgamma inh: ROR gamma (mouse) transcription inhibition | Potency, µM (series often up to 53.6 µM), inactives show at the highest dose activity change, negative = inhibition, usual class: inhibitors | Drosophila S2 Gal4-RORgamma UAS-luciferase reporter, 20 h | 310,000 compounds, 5.4% hits | P51450; further: potency means the concentration at half of the fitted maximal effect; nearly all actives have a fitted effect of over 60% in size
Target sequence (P51450 whole entry, looked up, the tested form may be a part): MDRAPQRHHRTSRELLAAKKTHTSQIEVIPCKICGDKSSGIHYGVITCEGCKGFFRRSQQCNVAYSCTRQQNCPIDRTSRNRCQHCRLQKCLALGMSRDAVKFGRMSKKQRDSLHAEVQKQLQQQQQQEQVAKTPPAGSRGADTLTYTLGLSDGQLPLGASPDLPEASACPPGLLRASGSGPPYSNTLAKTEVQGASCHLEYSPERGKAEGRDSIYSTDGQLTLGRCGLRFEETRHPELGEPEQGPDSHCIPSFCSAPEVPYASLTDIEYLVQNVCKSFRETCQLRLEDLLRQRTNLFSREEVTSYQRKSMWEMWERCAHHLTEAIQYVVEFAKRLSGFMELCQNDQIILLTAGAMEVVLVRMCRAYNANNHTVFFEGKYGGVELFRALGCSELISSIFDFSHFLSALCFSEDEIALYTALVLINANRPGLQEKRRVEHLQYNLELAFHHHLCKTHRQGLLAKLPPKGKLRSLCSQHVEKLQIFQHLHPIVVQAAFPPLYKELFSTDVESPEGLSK
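Stable Schneider cell line, Gal4 DNA-binding domain fused to ROR gamma, UAS-luciferase. Cmpd 1 hr RT → CuSO4 700 uM final → 20 hr RT → luciferase reagent 10 min → luminescence.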
IL1B secr inh: inhibitors of inflammasome signaling (IL-1 beta secretion) | THP-1 LPS/ATP IL-1B secretion, AlphaLISA, 16 h; active compounds read low | activity change, % at 57.5 µM | 360,000 compounds, 4.7% hits | AID 743279; in the data active means activity change below about -50%; inconclusive means mostly about -30% to -49%
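Secreted IL-1B measured by AlphaLISA bead assay after 16 h compound exposure of THP-1 cells; compounds (final up to 57.5 uM) added 1 h before LPS (250 ng/mL) and ATP (1.25 mM) stimulation; lower signal means less secretion.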
* hit, by the source's call; ? = inconclusive; / = not tested or not shown. Unless noted, the call rests on the fitted dose curve; in most records, active means well fitted curve in the direction sought with a large enough effect; inconclusive means small, poorly fitted or top-dose-only effect, or another doubt; inactive means no such curve, though single readings can be large; an effect the other way counts as inactive or inconclusive. Unless noted, on the % scale 0 is the no-effect control and ±100 the full control effect.

SMILES	VP16 counter	DT40 TDP1 no CPT	TDP1 cell CPT	LDHA inh	RORgamma inh	IL1B secr inh
CSc1nnc(-c2cc(Br)ccc2NC(C)=O)c(=O)[nH]1	/	/	/	-9.0	/	/
COc1ccc(Oc2coc3cc(OCC#N)ccc3c2=O)cc1	/	/	/	-3.7	/	/
N#C/C(=C\c1c[nH]c2ccccc12)C(=O)Nc1ccc(O)cc1	/	/	/	1.4	/	/
COc1ccc(C(=O)Nc2cccc3c2CCCC3)cc1	7.0%	5.8µM*	10.3µM*	-7.1	23.4%	3.8
CCC(NC(=O)CCc1nnc(-c2cc(C)on2)o1)C12CC3CC(CC(C3)C1)C2 (stereo unspecified)	/	16.4µM*	20.6µM*	-1.5	/	25.0
COc1ccccc1NS(=O)(=O)c1cccc(C(=O)N/N=C/c2ccccc2OCC(=O)O)c1	-2.2%	14.5%	3.9%	-2.2	-6.3%	9.5
Clc1ccc(C2C3=C(Nc4ncnn42)c2ccccc2CC3)cc1 (stereo unspecified)	?	/	/	/	14.1µM*	/
O=C(CSc1nc(O)c(Cc2ccccc2)c(=O)[nH]1)c1ccccc1	?	2.06µM*	?	-4.4	10.8%	2.5
CCOc1ccc(NC(=O)CN(C)C(=O)c2ccc(N3CCCCCC3)c([N+](=O)[O-])c2)cc1OCC	/	23.1µM*	?	2.1	/	-1.2
O=C(O)CNC(=O)c1cc(-c2ccccn2)nc2ccccc12	/	/	/	7.4	/	/
COc1cccc(NC(=O)Nc2cccn(Cc3ccccc3)c2=O)c1	-1.6%	?	?	21.7	?	?
Cc1cccc(CCNC(=O)c2cc(S(=O)(=O)N3CCCCC3)c[nH]2)c1	0.7%	?	18.4µM*	-0.8	?	4.8
Cc1ccc(-n2nc(-c3noc(C(=O)NCc4ccc(C)o4)n3)c(=O)n(C)c2=O)cc1	/	/	/	-8.1	/	/
Cc1ccc2cccc(NC(=O)C(C)Oc3ccc(Cl)c(C)c3)c2n1 (stereo unspecified)	/	/	/	-5.0	/	/
CCCCNC(=O)c1nc(C2CCN(S(=O)(=O)c3ccc(Cl)cc3)CC2)oc1-c1ccccc1	/	7.31µM*	7.31µM*	1.6	/	0.0
O=C(Nc1ccc(F)cc1)C1=C(N2CCOCC2)c2ccccc2S1(=O)=O	/	/	/	-5.1	/	/
Cc1cccc(OCc2nc3ccccc3n2C)c1	?	?	?	6.8	?	-5.9
CCOc1ccc(C(C)=O)cc1CN(C)Cc1ccc(C)cc1	/	/	/	3.7	/	/
COc1ccc(C(=O)NC(=S)Nc2cccc(NC(=O)c3ccco3)c2)cc1[N+](=O)[O-]	?	?	?	-1.2	10µM*	-4.2
Cc1ccccc1N1CCN(Cc2c(C#N)c3ccccc3n2C)CC1	0.4%	?	18.4µM*	2.2	-18.1%	10.9
OCCCn1c(C2CCCN2c2nc(-c3ccc(F)cc3)cs2)nc2cc(Cl)c(Cl)cc21 (stereo unspecified)	/	16.4µM*	?	2.6	/	-9.3
CCC(=O)N1CCc2cc(S(=O)(=O)Nc3ccc4c(c3)OCCO4)ccc21	?	5.17µM*	9.2µM*	-0.3	?	?
Nc1cccc(S(N)(=O)=O)c1	/	/	/	-3.9	/	/
O=c1[nH]c(Cc2cccs2)nc2scc(-c3ccc(Cl)cc3)c12	-1.5%	-27.6%	13µM*	-13.2	?	1.1
COc1cc(/C=N/NC(=O)c2cnn3c(C)cc(-c4ccccc4)nc23)ccc1O	-10.6%	16.4µM*	23.1µM*	-4.3	-1.9%	-57.3*
SMILES	VP16 counter	DT40 TDP1 no CPT	TDP1 cell CPT	LDHA inh	RORgamma inh	IL1B secr inh
N#CCc1nc(N)c2ccccc2n1	/	/	/	6.2	/	/
CCn1c(NCC(O)c2ccccc2)nc2c1c(=O)n(C)c(=O)n2C (stereo unspecified)	/	/	/	4.0	/	/
CCCCCSc1nnc2c(n1)OC(c1ccc(C)s1)N(C(C)=O)c1ccccc1-2 (stereo unspecified)	/	8.2µM*	18.4µM*	1.5	/	/
CCOc1cccc(C2C=C(c3ccc4c(c3)OCO4)NC(c3ccccc3Cl)N2)c1O (stereo unspecified)	/	11.2µM*	?	-0.4	/	/
CSCC[C@H](NC(=O)Cc1ccccc1)c1nc2ccccc2[nH]1	/	/	/	-6.4	/	/
COc1ccc(S(=O)(=O)NCc2cccnc2)cc1C(=O)N1CCCCC1	-7.8%	-6.3%	5.4%	-2.9	-1.2%	7.0
CSc1ncc(Cl)c(C(=O)Nc2nnc(SC)s2)n1	0.9%	-5.3%	0.3%	-6.0	0.1%	0.0
Cn1ccc2c(OCC(=O)Nc3cc(C(F)(F)F)ccc3Cl)cccc2c1=O	/	14.6µM*	25.9µM*	-4.3	/	/
COCCn1c(-c2ccc(Br)cc2)csc1=Nc1cccnc1	-13.4%	18.4µM*	16.4µM*	-4.9	-0.3%	-78.5*
CC(C)c1nc(-c2ccccc2NS(=O)(=O)c2ccccc2Br)n[nH]1	/	/	/	1.5	/	/
CCOCN(C(=O)Cn1c(CC(C)C)nc2ccccc21)c1c(C)cccc1CC	/	23.1µM*	?	2.9	/	/
C=CCN(CC=C)C(=O)C1c2ccccc2Oc2ccccc21	/	?	25.9µM*	0.4	/	0.0
O=C(Cc1cc(Cl)c2c(c1)OCCCO2)NC1CCN(CC(F)F)CC1	/	/	/	2.8	/	/
CCCc1cc(=O)oc2c(CNc3ccc(OCC)cc3)c(O)ccc12	0.1%	?	11.6µM*	-3.7	-22.9%	0.0
Cc1noc(C)c1S(=O)(=O)N1CCCC1c1cc(C(C)C)no1 (stereo unspecified)	/	/	/	2.5	/	/
CCOC(=O)C1CCCN(CC(=O)Nc2c(C(=O)OC)[nH]c3ccc(Br)cc23)C1 (stereo unspecified)	?	20.6µM*	16.4µM*	4.4	7.0%	23.9
COc1ccc(CC2(CO)CCN(Cc3cnn(-c4ccccc4OC)c3)CC2)cc1	3.0%	10.3µM*	?	-19.0	-10.5%	-9.1
Nc1ccc(/C=C/c2ccnc3ccccc23)cc1	/	11.2µM*	10µM*	0.9	/	/
CCOc1ccccc1CNC(=O)CCc1cn(Cc2ccc(Cl)cc2)c2ccccc12	/	16.4µM*	18.4µM*	-0.1	/	/
Cc1ccccc1-c1nnc(C2CCN(S(=O)(=O)c3ccc(Cl)cc3)CC2)o1	/	3.66µM*	5.8µM*	-1.6	/	/
Nc1nc2ccccc2n1C(=O)c1ccco1	?	-10.0%	?	2.8	11.2µM*	-2.4

Source: PubChem (National Center for Advancing Translational Sciences (NCATS))
